# In the library only some 5.8% were active in any assay of this set; here they are far more common.
# MCF10A rereplic: induces DNA re-replication in MCF 10a normal breast cells | MCF 10A DNA re-replication, Hoechst nuclear intensity, 48 h | Potency, µM (top dose mostly 46.1 µM), for inactives: at the top dose activity, positive = re-replication, actives largely listed as activators | actives 2.9% (n = 350,000) | AID 624296; further: % of control where 0% means no effect; nearly all actives have a fitted effect of over 50% in size
# KB-3-1 tox: KB-3-1 parental cell cytotoxicity; actives 1.4% (n = 400,000); AID 1347075; Potency, µM (highest dose often 46.1 µM), hits mostly cytotoxic; KB-3-1 viability, CellTiter-Glo ATP luminescence, 72 h; further: on the % scale 0 is the no-effect control and ±100 the full control effect; nearly all actives have a fitted effect of over 60% in size
#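 Screening of KB-3-1 cells (DMEM, 10% FBS, phenol-red free) ran from lowest to highest compound concentration; after 72 h at 37 °C viability was read luminescently and curves fitted.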
# SW480 rerep: DNA re-replication induction in SW480 cells; SW480 DNA re-replication, Hoechst DNA content imaging, 48 h; Potency, µM (series often up to 46.1 µM), for inactives: at the highest dose re-replication activation, hits mostly activators; actives 1.8% (n = 340,000); AID 624297; further: % of control where 0% means no effect; nearly all actives have a fitted effect of over 55% in size
#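 Readout is total intensity of Hoechst-stained nuclei, excited at 405 nm and collected at 500-530 nm. Compound treatment lasted 48 hr at 37 C in 5% CO2 before staining.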
# KB-V1 cytotox: KB-V1 MDR subline cytotoxicity | KB-V1 MDR cells viability, CellTiter-Glo, 72 h | AID 1347076 | actives 3.4% (n = 400,000) | Potency, µM (titrated, usually from 46.1 µM), hits mostly cytotoxic; further: on the % scale 0 is the no-effect control and ±100 the full control effect; nearly all actives have a fitted effect of over 60% in size
#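 Readout: CellTiter-Glo luminescence, 10 min after addition. Cells: KB-V1 MDR subline, 72 h at 37 degrees C with compound. Analysis: corrected, normalized data fitted to concentration-effect curves.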
# ALOX12 inh: blocks human arachidonate 12S-lipoxygenase | purified 12hLO, xylenol orange hydroperoxide absorbance | Potency, µM (titrated, usually from 108 µM), for the others: at the highest dose activity change, negative = inhibition, actives largely listed as inhibitors | actives 1.1% (n = 580,000); further: on the % scale 0 is the no-effect control and ±100 the full control effect
# Target sequence (P18054 whole entry, looked up): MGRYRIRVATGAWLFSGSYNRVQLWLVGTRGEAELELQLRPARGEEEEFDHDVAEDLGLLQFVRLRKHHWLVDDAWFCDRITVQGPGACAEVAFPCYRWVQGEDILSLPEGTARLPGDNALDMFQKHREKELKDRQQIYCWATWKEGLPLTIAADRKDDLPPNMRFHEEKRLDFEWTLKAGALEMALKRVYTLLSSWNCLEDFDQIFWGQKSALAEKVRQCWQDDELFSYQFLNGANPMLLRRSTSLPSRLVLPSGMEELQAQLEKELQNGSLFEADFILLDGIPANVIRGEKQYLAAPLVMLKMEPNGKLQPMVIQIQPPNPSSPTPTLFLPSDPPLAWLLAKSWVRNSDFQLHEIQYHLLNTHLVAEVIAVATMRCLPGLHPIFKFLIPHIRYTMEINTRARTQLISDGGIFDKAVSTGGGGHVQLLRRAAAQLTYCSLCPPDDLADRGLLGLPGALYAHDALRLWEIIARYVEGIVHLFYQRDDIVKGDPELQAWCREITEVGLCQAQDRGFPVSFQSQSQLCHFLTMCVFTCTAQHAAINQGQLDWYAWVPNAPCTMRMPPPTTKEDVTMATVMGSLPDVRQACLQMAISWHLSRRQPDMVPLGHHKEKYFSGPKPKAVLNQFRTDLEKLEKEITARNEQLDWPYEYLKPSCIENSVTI
#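 Hydroperoxide product was detected by ferrous iron/xylenol orange as the 573 to 405 nm absorbance ratio. Arachidonic acid at 40 uM (final) was turned over for 30 min at room temperature by 150 nM human 12hLO, pH 7.0 Hepes buffer, after 15 min compound preincubation.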
# PINK1 modulator: PINK1 expression modulation. PINK1 immunofluorescence, high-content cytometry, 24 h. AID 624263. Potency, µM (highest dose often 76.6 µM), for inactives: top-dose activation (PINK1 increase), most hits filed as activators. actives 0.2% (n = 410,000); active means well fitted activation curve with a large enough effect; inconclusive means small, poorly fitted or top-dose-only effect; cell line not stated here; further: % of control where 0% means no effect; nearly all actives have a fitted effect of over 65% in size
#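 PINK1 protein, normally rapidly degraded, was detected by immunofluorescence after 24 hour compound treatment of a stable cell line. Titration data (5 concentrations) came from laser-scanning cytometry, with CCCP-treated wells as controls.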
# An asterisk follows results filed as active; i = inactive; ? = inconclusive; . = no result shown; ! = a repeat was not active; [ ] = remark or other dose. Unless noted, the call rests on the fitted dose curve; in most records, active means well fitted curve in the direction sought with a large enough effect; inconclusive means small, poorly fitted or top-dose-only effect, or another doubt; inactive means no such curve, though single readings can be large; an effect the other way counts as inactive or inconclusive. Potency means the concentration at half of the fitted maximal effect.
SMILES,MCF10A rereplic,KB-3-1 tox,SW480 rerep,KB-V1 cytotox,ALOX12 inh,PINK1 modulator
COc1ccc(Cn2nnnc2C(c2ccccn2)N2CCN(c3cc(Cl)ccc3C)CC2)cc1 (stereo unspecified),2%,?,?,13µM*,-27%,.
Cc1ccc(C(=O)NCC(=O)N(C)CC(=O)Nc2ccc(Cl)cc2)s1,.,.,.,.,-7%,.
O=C(Nc1ccccc1Cl)c1ccc(=O)[nH]n1,9%,7.3µM*,?,8.2µM*,6%,-2%
O=C(Cn1c(-c2cscn2)nc2ccccc21)Nc1ccccc1N1CCCC1=O,.,.,.,.,-13%,.
CN(C)c1cccc(C(=O)Nc2ccc(C#N)cc2)c1,.,.,.,.,-9%,.
CC1CCCC(C)N1C(=O)CSc1nc2ncnc(N)c2[nH]1 (stereo unspecified),6.5µM*,i,8.2µM*,i,-1%,0%[38.3 µM]
O=C(NCc1ccco1)c1ccc2c(c1)N(Cc1ccc(Cl)cc1)C(=O)c1ccccc1S2=O (stereo unspecified),.,i,.,i,?,3%
CCCC(C)NC(=O)c1csc(CC)c1 (stereo unspecified),.,.,.,.,30%,.
COc1ccc(CN2C(=O)C(C)Nc3ncnc(N4CCc5ccccc5C4)c32)cc1 (stereo unspecified),.,2.3µM*,.,?,-18%,2%
O=C1OCC(CC2=C(O)C(=O)OC2)=C1O,-3%,i,1%,i,-8%,-1%
COc1ccc2nc(NC(=O)c3cccc(OCc4c(C)noc4C)c3)sc2c1,19%,18µM*,?,3.7µM*,-3%,0%
OCC1OC(n2cnc3c(NCc4ccco4)ncnc32)C(O)C1O (stereo unspecified),1µM*,13µM*!,8.2µM*,?,-9%,-7%
Cc1ccc(S(=O)(=O)/N=C2\C=C(Nc3cccc(C(=O)O)c3)C(=O)c3ccccc32)c(C)c1,6.5µM*,?,?,i,?,-2%
Clc1ccc2nnnc(-c3ccccc3)c2c1,3.3µM*,2.6µM*,?,10µM*,-18%,-4%
Cc1ccc(NC(=O)c2cc(N3C(=O)C=CC3=O)ccc2N2CCOCC2)cc1Cl,16µM*,i,?,i,13µM*,5%
C[C@@H](O)CCCCn1c(=O)c2c(ncn2C)n(C)c1=O,.,.,.,.,1%,.
CCc1ccc(NC(=S)N(Cc2ccc(Cl)cc2)Cc2ccc(C(=O)O)cc2)cc1,16%,i,-3%,i,40µM*,1%
COc1ccc(S(=O)(=O)N2CCCc3ccccc32)cc1OC,10%,?,?,i,-6%,2%
CC1CCN(C(=O)CSc2n[nH]c(-c3cc(Br)ccc3O)n2)CC1,.,.,.,.,32µM*,.
Cc1ccc2[nH]c(=O)c(CN(CC3CCCO3)S(=O)(=O)c3c(C)ccc4nsnc34)cc2c1 (stereo unspecified),-2%,?,-1%,6.5µM*,4%,-2%[38.3 µM]
CC(=O)Nc1ccc(/C=C(/C#N)C(=O)C(C)(C)C)cc1,.,.,.,.,-23%,.
O=C(Nc1nc(-c2cccnc2)cs1)C1CC(=O)N(c2ccccc2Cl)C1 (stereo unspecified),.,.,.,.,-16%,.
COc1ccccc1/C=C1\CCC(C2CCCC2)C1=O (stereo unspecified),18µM*,i,-2%,i,2%,4%
C[C@@H]1CN(Cc2nc3c(n2Cc2ccccc2)C(=O)N(CCOc2ccccc2)CCN3)C[C@H](C)O1,.,.,.,.,69%,.
c1ccc(-c2cn3c(n2)CO[C@@H](CNCC2CCCCC2)C3)cc1,.,.,.,.,43%[176 µM],.
SMILES,MCF10A rereplic,KB-3-1 tox,SW480 rerep,KB-V1 cytotox,ALOX12 inh,PINK1 modulator
O=C(Nc1ccc(CN2CCOCC2)cc1)c1ccco1,-12%,i,4%,i,-4%,2%
O=C(CSc1n[nH]c(-c2ccccc2)n1)c1ccc(O)c(O)c1,2%,i,-5%,i,2.5µM*,12%[38.3 µM]
COc1ccc(CNC(=O)C[C@@H]2C[C@H]3O[C@H](CNCc4ccccc4Cl)[C@@H](O)[C@H]3O2)cc1,.,.,.,.,-20%,.
Cc1ccc(C)c(OCC(=O)NNC(=O)CCN2CCN(c3ccccc3)CC2)c1,-2%,i,4%,21µM*,406%,1%
CCN1CCN(S(=O)(=O)c2ccc(C(C)(C)C)cc2)CC1,?,i,23µM*,i,?,0%
COc1ccc(Cn2nnnc2CN(Cc2cc3ccc(C)cc3[nH]c2=O)C2CCCC2)cc1,12%,i,-1%,?,-14%,-2%[38.3 µM]
O=C(c1ccc(F)c(Cl)c1)N1CCN(C(=O)c2nnn3c2COC(c2ccccc2)C3)CC1 (stereo unspecified),.,.,.,.,8%,.
COc1ccc(C)cc1Nc1n[n+](-c2ccccc2)c(-c2cc(OC)c(OC)cc2Br)s1,8%,?,?,i,40µM*,?
CN1CCN(S(=O)(=O)c2ccc(Cc3ccc(S(=O)(=O)N4CCN(C)CC4)cc3)cc2)CC1,21µM*,i,9%,i,11%,-2%
C=CCNC(=O)[C@@H]1Cc2cn(Cc3nccn3C)c3cccc(c23)[C@H](CC(C)C)N1,.,.,.,.,104%[176 µM],.
COc1cc(OC)cc(C(=O)Nc2ccc3c(c2)OCCO3)c1,-1%,16µM*!,-1%,9.2µM*!,-2%,0%
Cc1cc(C)cc(NC(=O)N2CCC(c3nc4ccccc4o3)CC2)c1,19%,i,1%,i,0%,-2%[38.3 µM]
CC(NC(=O)c1ccc(CS(=O)(=O)c2ccc(Cl)cc2)o1)c1ccc2c(c1)OCCO2 (stereo unspecified),?,i,-7%,10µM*,27%,-1%
Cc1cccc(OCCNc2cc(N3CCN(C)CC3)ccc2[N+](=O)[O-])c1,25%,?,?,16µM*,12%,6%
O=C(NC1CC1)[C@@H]1CN(Cc2cc(F)c(F)cc2F)C[C@H]1CO,.,.,.,.,30%,.
Cc1sc2nc(-c3cccnc3)nc(Cl)c2c1-c1ccccc1,21µM*,i,0%,13µM*,?,22%
COc1ccccc1NS(=O)(=O)c1cccc(C(=O)N2CCCCCCC2)c1,0%,i,-4%,16µM*,-4%,-3%
CC(=O)N1CCN(c2ccc(NC(=S)NC(=O)c3ccccc3)cc2)CC1,?,i,-74%,3.7µM*,-26%,7%
N[S+](=O)([O-])c1ccc2c(c1)OCCN(Cc1ccccc1Cl)C2,.,.,.,.,58%[176 µM],.
O=C(CCCC(=O)c1ccccc1)Nc1ccc(F)cc1,-9%,i,-1%,i,1%,1%
CC1CCCC(C)N1C(=O)CSc1nnc(COc2cccc3cccnc23)o1 (stereo unspecified),?,i,4.1µM*,?,-7%,1%
C=CCn1cc2c3c(cccc31)[C@H](CC(C)C)N[C@H](C(=O)N1CCN(C)CC1)C2,.,.,.,.,94%[176 µM],.

# Compound activity (PubChem BioAssay)
